Inconclusive results are not listed. Active and inactive are the calls of the source. Calls follow the shape of the full dose curve.
Test: qHTS assay for small molecule agonists of the p53 signaling pathway - cell viability (AID 651633);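 also: p53RE-bla HCT reporter cells with a stable beta-lactamase p53 reporter; nearly all actives have a fitted effect of over 30% in size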
Settings: p53RE-bla HCT-116 viability, ATP luminescence, 16 h; series mostly up to 83.3 µM
Excerpt: National Center for Advancing Translational Sciences [NCATS]
NIH Chemical Genomics Center [NCGC]
U.S. Environmental Protection Agency [EPA]
National Institutes of Environmental Health Sciences [NIEHS]
National Toxicology Program [NTP]
U.S. Food and Drug Administration [FDA]
p53, a tumor suppressor protein, is activated following cellular insult, including DNA damage and other cellular stresses. The activation of p53 regulates cell fate by inducing DNA repair, cell cycle arrest, apoptosis, or cellular senescence. The activation of p53, therefore, is a good indicator of DNA damage and other cellular stresses. […] The activation of the reporter gene under culture conditions can be detected by fluorescence intensity. This cell line was used to screen the Tox21 compound library in a 1536-well plate format and to identify agonists that activate the p53 signaling pathway.
Tox21 Assay Protocol Summary:
The p53RE-bla cells were dispensed at 4,000 cells/5 ul/well in 1536-well black wall/clear bottom plates using a Multidrop dispenser. After the assay plates were incubated at a 37 C/5% CO2 incubator for 5 hours, 23 nL of compounds dissolved in DMSO, positive controls or DMSO only was transferred to the assay plate by a pin tool. The plates were incubated at 37 C for 16 hours. After 1 uL of LiveBLAzerTM B/G FRET substrate was added using a Flying Reagent Dispenser, the plates were incubated at room temperature for 2 hours, and fluorescence intensity was measured by an Envision plate reader.
For cell viability readout that measures cytotoxicity, 4 ul/well of CellTiter-Glo reagent was added into the assay plates using a Flying Reagent Dispenser. After 30 min incubation at room temperature, the luminescence intensity in the plates was measured using a ViewLux plate reader.

| Structure (SMILES) | outcome |
| --- | --- |
| CC(=O)OC1CCC(C(C)(C)C)CC1 (stereo not given) | inactive |
| COc1cc(NS(=O)(=O)c2ccc(N)cc2)ncn1 | inactive |
| O=S(=O)(O)c1cc(I)c(O)c2ncccc12 | inactive |
| NCC1CCC(C(=O)Oc2ccc(CCC(=O)O)cc2)CC1 (stereo not given) | inactive |
| CCc1ccc(CC)cc1 | inactive |
| COc1cc(C(=O)NC2CCCNC2)cc(OC)c1OC (stereo not given) | inactive |
| CSC(=O)c1cccc2nnsc12 | inactive |
| BrCCOc1ccccc1 | inactive |
| C/C=C(\C)C=O | inactive |
| CCCCCCCC(=O)N(C)C | inactive |
| NNC(=O)OCc1ccccc1 | inactive |
| CC(CN1CC(=O)NC(=O)C1)N1CC(=O)NC(=O)C1 (stereo not given) | inactive |
| CC(=O)SC[C@@H](C)C(=O)N1CCC[C@H]1C(=O)N[C@@H](Cc1ccccc1)C(=O)O | inactive |
| C/C=C/C(=O)CCCC | inactive |
| CCOCCOCCOC(C)=O | inactive |
| COC(=O)c1ccccc1Cl | inactive |
| CC(C)C[P+](C)(CC(C)C)CC(C)C | inactive |
| Cc1nc2ccc(Cl)cc2[nH]1 | inactive |
| O=C(O)Cc1ccccc1Oc1ccc(Cl)cc1Cl | inactive |
| CC(C)c1cc(C(C)C)cc(C(C)C)c1 | inactive |

| Structure (SMILES) | outcome |
| --- | --- |
| C/C(Cl)=C/CCl | inactive |
| CCCC(=O)C(CC)Sc1ccoc1C (stereo not given) | inactive |
| Cc1ccccc1C#N | inactive |
| CC(=O)SCC(CC(=O)c1ccc(C)cc1)C(=O)O (stereo not given) | inactive |
| CC(C)(C)OC(=O)c1ccccc1C(=O)O | inactive |
| O=C(O)/C=C(\CC(=O)O)C(=O)O | inactive |
| N=C(N)N | inactive |
| CC(C)=CCC/C(C)=C\C#N | inactive |
| C=CCn1cc[n+](C)c1 | inactive |
| C[C@@H](CN1CC(=O)NC(=O)C1)N1CC(=O)NC(=O)C1 | inactive |
| CCCCCCCCCCCBr | inactive |
| CCO[Si](CC(C)C)(OCC)OCC | inactive |
| CCN1CCN(C(=O)N[C@@H](C(=O)N[C@@H]2C(=O)N3C(C(=O)O)=C(CSc4nnnn4C)CS[C@H]23)c2ccc(O)cc2)C(=O)C1=O | inactive |
| CCCCCC(=O)CC | inactive |
| Cc1ccc(O)c(C(=O)c2ccccc2)c1 | inactive |
| CCCCc1ccc(Cl)cc1 | inactive |
| CCOC(=O)CC(C(C)=O)C(C)=O | inactive |
| NNC(=O)CCCCC(=O)NN | inactive |
| CCCC(=O)OC | inactive |
| Cc1ccc2ccccc2n1 | inactive |

From PubChem BioAssay (Tox21)
